aGlu spleen mod – qHTS Assay for Inhibitors and Activators of Human alpha-Glucosidase From Spleen Homogenate. human spleen homogenate, 4-MU-alpha-glucoside fluorescence. Potency, µM (series often up to 79.9 µM), inactives show at the highest dose activity change, negative = inhibition, actives largely listed as inhibitors. Lysosomal alpha-glucosidase (Homo sapiens), P10253. 240,000 tested, 0.006% active;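 note: potency is the fitted concentration of half-maximal effect; 0% = enzyme with vehicle and -100% = no enzyme basal signal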
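AC50 values come from Hill-equation fits of concentration-response data, normalized to no-enzyme and full-activity controls. Enzyme source: 1 ug human spleen homogenate; 1 mM fluorogenic 4-MU glucoside, pH 5.0 citrate buffer, 37 C, 40 min.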
N370S GC – qHTS Assay for Inhibitors and Activators of N370S glucocerebrosidase as a Potential Chaperone Treatment of Gaucher Disease; Potency, µM (top dose mostly 59.4 µM), without a hit: top-dose activity change, negative = inhibition, actives largely listed as inhibitors; 330,000 tested, 0.092% active; N370S GC spleen homogenate, 4MU-glucoside fluorescence; Lysosomal acid glucosylceramidase (Homo sapiens), P04062;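 note: potency is the fitted concentration of half-maximal effect; 0% = full enzyme activity and -100% = no enzyme basal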
GLA spleen mod – qHTS Assay for Inhibitors and Activators of Human alpha-Galactosidase From Spleen Homogenate; human spleen homogenate, 4MU-alpha-Gal fluorescence, 40 min; Alpha-galactosidase A (Homo sapiens), P06280; AID 2107, 2009; Potency, µM (doses to about 80 µM), inactives show top-dose activity change, negative = inhibition, most hits filed as inhibitors; 240,000 tested, 0.008% active;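 note: potency is the fitted concentration of half-maximal effect; 0% = enzyme with vehicle and -100% = no enzyme basal signal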
Target sequence (P06280 32-429 limits assumed): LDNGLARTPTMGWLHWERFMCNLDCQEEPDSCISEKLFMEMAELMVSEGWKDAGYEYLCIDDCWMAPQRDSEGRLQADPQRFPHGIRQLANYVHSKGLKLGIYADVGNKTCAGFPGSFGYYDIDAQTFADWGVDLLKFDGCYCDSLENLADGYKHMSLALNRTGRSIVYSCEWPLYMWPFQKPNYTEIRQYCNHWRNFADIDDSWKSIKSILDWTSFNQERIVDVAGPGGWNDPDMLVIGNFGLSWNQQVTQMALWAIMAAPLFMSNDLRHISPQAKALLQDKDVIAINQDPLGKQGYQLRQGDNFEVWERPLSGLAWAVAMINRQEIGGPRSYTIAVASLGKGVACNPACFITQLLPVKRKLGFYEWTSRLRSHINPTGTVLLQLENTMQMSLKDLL
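Human spleen homogenate (1 ug) was the enzyme source, with 4-methylumbelliferyl-alpha-D-galactopyranoside (1 mM final) in pH 5.0 citrate buffer with 0.01% Tween-20. Compounds were titrated; after 40 min at 37C, NaOH/glycine stop, 4-MU fluorescence read; AC50 from Hill fits.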
GAA inhib – qHTS Assay for Inhibitors of Human alpha-Glucosidase as a Potential Chaperone Treatment of Pompe Disease | purified human GAA, 4-MU-alpha-glucoside fluorescence | Potency, µM (titrated, usually from 76.9 µM), inactives show at the top dose activity change, negative = inhibition, most hits filed as inhibitors | 200,000 tested, 0.005% active | AID 1466, 2008;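 note: potency is the fitted concentration of half-maximal effect; plate controls were uninhibited enzyme wells for no effect and no-enzyme background for full effect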
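Endpoint fluorogenic read: 20 min room-temperature reaction of 4 nM human alpha-glucosidase with 400 uM 4-methylumbelliferyl-alpha-D-pyranoside, pH 5.0, quenched with 1M NaOH/1M glycine pH 10. AC50 from Hill modeling.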
GAA glycogen mod – qHTS Assay for Inhibitors and Activators of Human alpha-Glucosidase Cleavage of Glycogen | Lysosomal alpha-glucosidase (Homo sapiens), P10253 | recombinant GAA, glycogen substrate, Amplex Red glucose oxidase fluorescence | Potency, µM (highest dose often 76.4 µM), for the others: at the highest dose activity change, negative = inhibition, hits mostly inhibitors | 300,000 tested, 0.38% active;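 note: potency is the fitted concentration of half-maximal effect; 0% = full enzyme reaction and -100% = no-enzyme basal signal; the screen sought inhibitors and activators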
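qHTS, 1536-well; enzyme 4 nM final; cpd up to 77 uM; substrate bovine liver glycogen 30 ug; 50 mM citrate/phosphate pH 5.0, 0.01% Tween-20; 37 C, 40 min; Amplex Red detection 45 min RT; Hill fit → AC50.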
GLA inh pH 4.5 – qHTS Assay for Inhibitors of Human alpha-Galactosidase at pH 4.5; Alpha-galactosidase A (Homo sapiens), P06280; activity change, negative = inhibition, % at 105 µM; purified enzyme, 4-MU-alpha-Gal fluorescence, pH 4.5; 230,000 tested, under 10 active;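 note: 0% = full activity with enzyme and -100% = basal without enzyme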
* = called active by the depositor; ? = inconclusive; nt = no result shown; [ ] = another dose, or the depositor's remark. Only some compounds are listed: those with a hit (about 0.43% of all), similar ones and a draw of the others. Calls come from the whole dose curve; as a rule, active = well fitted curve in the direction sought with a large enough effect; inconclusive = small, poorly fitted or top-dose-only effect, or another doubt; inactive = no such curve, though single readings can be large; an effect the other way counts as inactive or inconclusive.

SMILES	aGlu spleen mod	N370S GC	GLA spleen mod	GAA inhib	GAA glycogen mod	GLA inh pH 4.5
CC(C)([CH2][Sn]([CH2]C(C)(C)c1ccccc1)([CH2]C(C)(C)c1ccccc1)[O][Sn]([CH2]C(C)(C)c1ccccc1)([CH2]C(C)(C)c1ccccc1)[CH2]C(C)(C)c1ccccc1)c1ccccc1	4.8%	-1.3%	-4.7%	nt	nt	nt
Cc1nnc(N2CCN(c3ccccc3F)CC2)c2c1nnn2Cc1ccccc1	nt	nt	nt	nt	-7.6%[76.3 µM]	nt
Cc1cc(C)c(S(=O)(=O)Nc2ccc(O)cc2)c(C)c1	6.2%	-13.2%	-11.6%	-8.2%	39.8µM*	-2.2
CN(C)S(=O)(=O)c1cc(NC(=O)CN2CCN(c3ccccc3)CC2)ccc1Cl	-25.1%	-4.3%	-0.3%	?	-7.8%	4.8
Cc1cc(Nc2ccccc2)n(-c2ccccc2)n1	-1.8%	-3.2%	2.9%	-6.6%	12.5µM*	-2.8
N#CC1=C(N)C2=C(N3CCCCC3)CCCC2C1(C#N)C#N (centres undefined)	0.7%	-2.8%	0.4%	-2.5%	22.4µM*	-2.2
CC1(C)CC(=O)C(c2c[nH]c3ccccc23)C(=O)C1	-3.5%	16.2%	1.3%	4.5%	10µM*	5.6
CCN1C(=O)[C@@H]2[C@H]3C(=CC[C@@H]2C1=O)C1(OCCCO1)[C@H]1O[C@@H]1[C@H]3O	5.8%[17.4 µM]	3.0%[12.8 µM]	4.3%[17.5 µM]	nt	nt	nt
Cc1sc2nc(N)sc2c1C	-0.4%	0.8%	-7.7%	-5.4%	17.6µM*	-16.4
Cc1ccc(-c2cn3c(n2)sc2cc(C(=O)NCCCc4ccccc4)ccc23)c(C)c1	nt	nt	nt	nt	14.1%[76.3 µM]	nt
Cc1ccc2c(c1)c1c(n2CC(O)CNC(CO)(CO)CO)CCCC1 (centres undefined)	-1.4%	11.2µM*	-4.9%	-6.9%	24.8%	-8.8
CCN(C(=O)CN1CCN(c2ccccc2O)CC1)c1c(N)n(Cc2ccccc2)c(=O)[nH]c1=O	2.2%	16.0%	-1.6%	-5.8%	9.92µM*	2.1
N#Cc1ccc(CS(=O)(=O)c2nc3ccccc3s2)cc1	2.8%	0.0%	-2.2%	nt	nt	-1.5
O=c1[nH]c2cc([N+](=O)[O-])c([N+](=O)[O-])cc2[nH]c1=O	-5.8%	8.91µM*	10.5%	-10.6%	-6.3%	-9.1
CC(C)=CCC/C(C)=C/CC/C(C)=C/CC/C(C)=C/C(=O)O	-9.9%	-8.5%	0.1%	nt	nt	nt
CCOC(=O)Nc1c(C(=O)OC)[nH]c2cc(OC)ccc12	-7.9%	27.2%	-10.0%	9.7%	2.2%	-0.2
COc1cccc(C(c2c(NC(=O)c3ccccc3)sc(C)c2C)N2CCN(C)CC2)c1 (centres undefined)	3.0%	15.8µM*	3.9%	4.7%	2.9%	1.5
COc1ccc(NC(=O)NNC(=O)C(O)(c2ccccc2)c2ccccc2)cc1	nt	-0.9%	nt	nt	-7.2%[76.3 µM]	nt
CC(C)C(C)NC(=O)CSc1nc2scc(-c3ccco3)c2c(=O)n1-c1ccccc1 (centres undefined)	-18.8%	1.12µM*	-3.8%	-9.4%	9.3%	-1.0
CC(C)OCCCn1c(=O)c2ccccc2n2c(CCC(=O)N3CCN(c4ccccn4)CC3)nnc12	nt	20µM*	nt	nt	-1.5%[76.3 µM]	nt
CC(C)Nc1ccc(-c2nc(-c3ccco3)no2)cc1[N+](=O)[O-]	nt	nt	nt	nt	-1.7%[76.3 µM]	nt
Cc1ccc(NC(=S)NNC(=S)NCc2ccccc2)cc1	-5.7%	9.9%	-10.7%	-4.5%	31.6µM*	1.0
O=c1n(-c2ccccc2)c(=O)n2n1CC[C@H]1/C(=N\OCc3ccccc3)[C@H]3O[C@@H]3[C@@H](O)[C@@H]12	5.0%[17.4 µM]	-11.1%[12.8 µM]	14.2%[17.5 µM]	nt	nt	nt
Cc1ccc(N2C(=O)C(Cl)=C(Nc3c(C)n(C)n(-c4ccccc4)c3=O)C2=O)cc1	-9.4%	-19.6%	-20.0%	-5.3%	25.1µM*	0.9
CCCn1c(-c2ccc(F)cc2)nc2c(NCCCCN(CC)CC)nc(C)nc21	2.6%	-7.7%	-1.2%	nt	nt	4.5
SMILES	aGlu spleen mod	N370S GC	GLA spleen mod	GAA inhib	GAA glycogen mod	GLA inh pH 4.5
CCOC(=O)c1c(C)[nH]c(NC(=O)Nc2c(C)n(C)n(-c3ccccc3)c2=O)c1C	-19.9%	2.7%	1.3%	-3.8%	31.6µM*	-2.9
CCOc1cc(CNc2ccc(N(C)C)cc2)cc(Br)c1OCC(=O)NC(C)(C)C	-6.2%	-7.9%	-18.7%	?	20µM*	-27.2
COc1ccc(COC(=O)C2=C(C)NC(=O)NC2c2cccc(OC)c2OC)cc1 (centres undefined)	nt	-5.9%	nt	nt	39.8µM*	nt
Cc1ccc2nc(-c3cccnc3)c(Nc3ccc(C(C)C)cc3)n2c1	nt	nt	nt	nt	-8.6%[76.3 µM]	nt
Cc1cc(C)nc(-n2nc(C)cc2Nc2ccccc2)n1	-6.5%	23.9%	-0.7%	-15.3%	-19.7%	-2.3
Cc1ccc(S(=O)(=O)Nc2c(C(=O)O)[nH]c3ccccc23)cc1C	nt	4.2%	nt	nt	?	nt
COc1cc(C2C3=C(CCCC3=O)Nc3[nH]n(-c4ccccc4)c(=O)c32)ccc1O (centres undefined)	-11.6%	-11.1%	?	3.1%	28.2µM*	-19.9
Cc1nc(NCc2ccccc2)c2nc(-c3ccccc3)n(CC(C)(C)CN(C)C)c2n1	0.4%	-19.3%	9.5%	nt	nt	-28.5

Source: PubChem
